Values joined by “and” are separate entries in the source; they are usually repeats but may differ in a detail not shown here. Equal entries are not always repeated. The panel holds about 83,000 compounds, 20% with a hit somewhere; the sample as a whole holds those more often.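 Single-dose data. Exposure time 48 hours. Values below 10 considered active.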 A number with no mark means an inactive call. Active and inactive are the calls of the source.
test system: KM12 colon; assay: NCI-60 one-dose screen, 48 h (100 = growth as untreated, 0 = no growth, -100 = all killed); conditions: 10 µM
Description: Growth inhibition of the KM12 human tumor cell line is measured as a screen for anti-cancer activity. Cells are grown in 96 well plates and exposed to the test compound for 48 hours. Compounds are tested at a single concentration, which is 10^-5 M for most compounds. The reported endpoint is percent growth (GI% or GIPRCNT), where numbers from 0 - 100% represent growth inhibition, and numbers from -100% - 0 represent cell death. For example, a value of 40 represents 60% growth inhibition. A value of 0 means no net growth occurred over the course of the experiment. A value of -40 indicates 40% of cells at the beginning of the experiment died by the end of the experiment. A value of -100 means all cells are dead at the end of the experiment.
NCI-60 Human Tumor Cell Lines Screen was performed using the standard one-dose NCI protocol, which is described in more detail at https://dtp.cancer.gov/discovery_development/nci-60/default.htm.
Compounds with GIPRCNT values below 10 were considered active. Activity score was based on GIPRCNT using the following formula: […]
Score is 0 for GIPRCNT values of 100 or above, 50 for GIPRCNT values of 0, and 100 for GIPRCNT values of -100.

Row | Structure (SMILES) | growth [%]
1 | CC(=O)/C=C/c1ccc(OCc2ccc(C(C)(C)C)cc2)cc1 | 82.9

same assay, conditions: 10 µM unless noted

Row | Structure (SMILES) | growth
2 | CC[C@H](C)[C@H](NC(=O)[C@H](CCCCN)NC(=O)[C@H](CCCCN)NC(=O)[C@@H](NC(=O)[C@@H](NC(=O)[C@@H](N)Cc1cnc[nH]1)[C@@H](C)CC)[C@@H](C)CC)C(=O)N[C@@H](CCCNC(=N)N)C(=O)N[C@H](C(=O)N[C@@H](Cc1c[nH]c2ccccc12)C(=O)N[C@@H](Cc1ccc(O)cc1)C(=O)N[C@@H](CCCNC(=N)N)C(=O)N[C@@H](CCCCN)C(=O)N[C@@H](C)C(=O)N[C@@H](Cc1c[nH]c2ccccc12)C(=O)N[C@@H](Cc1cnc[nH]1)C(=O)N[C@H](C(=O)N[C@@H](CC(C)C)C(=O)NCC(=O)N[C@@H](CCCCN)C(=O)N[C@H](C(N)=O)C(C)C)C(C)C)[C@@H](C)O | -11.7% (active)
3 | Nc1ccc(/C=N/Nc2ccnc3c(N)cccc23)c2cccnc12 | 0.438% (active)
4 | Nc1ccccc1SC(CC(=O)c1ccccc1)c1ccc([N+](=O)[O-])cc1 (stereo not given) | 79.1% and 31.5%
5 | COc1ccc(/C(C)=C(\c2ccc(OCCN3CCCCCC3)cc2)c2ccc(OC(=O)C3CCCCC3)cc2)cc1 | -54.1% (active)
6 | O=C(Nc1ccc(F)cc1)c1cc2cc(Nc3nc(-c4ccccc4)nc4ccccc34)ccc2oc1=O | 102%
7 | Clc1ccc(Nc2nc(Nc3ccc(Cl)cc3)nc(Nc3ccc(-c4cc(-c5cccc(Cl)c5)on4)cc3)n2)cc1 | 104%
8 | Cc1ccc(C(=O)c2ccc(CC(=O)N=Nc3c(O)[nH]c4ccc(OC(F)(F)F)cc34)n2C)cc1 | 94%
9 | CCN(CC)CCOc1ccccc1C | 107%
10 | COc1ccc2nc3cc(Cl)ccc3c(NCCCNCCC(C)O)c2c1 (stereo not given) | -20% (active)
11 | CCOC(=O)c1nnn(Cc2cc(=O)oc3c2ccc2ccccc23)c1C | 104%
12 | Cc1nc(-n2[nH]c(=O)ccc2=O)sc1N=Nc1ccccc1 | 108%
13 | O=C1/C(=C/c2ccc(F)c(F)c2)CN(C(=O)C(Cl)Cl)C/C1=C\c1ccc(F)c(F)c1 | -89.2% (active)
14 | COc1cc(C(=O)c2ccccc2C(=O)O)c(OC)c2c1CCCC2 | 98.7% and 104%
15 | [Cu+].[NH-][C@H]1C[N-]C(=O)[C@H]([C@H]2CCN=C(N)N2)[N-]C(=O)/C(=C\NC(N)=O)[N-]C(=O)[C@H](CNC(=O)C[C@@H](N)CCCN)[N-]C(=O)[C@H](CO)[N-]C1=O | 101%
16 | O=C(Cc1ccc(F)cc1)c1ccccc1 | 111%
17 | Nc1[nH]nc(Nc2ccccc2)c1-c1nc2ccccc2s1 | 15.6%
18 | CN(Cc1ccccc1)c1nc(Cl)c(C2CC(c3ccc4c(c3)OCO4)=NN2c2cc(Cl)cc(Cl)c2)s1 (stereo not given) | 98.5%
19 | O=C1c2cc3c(cc2-c2c1c1ccc(Cl)cc1c(=O)n2CCCn1ccnc1)OCO3 | 1.36% (active)
20 | COc1ccc(CN2CCc3c(Cl)nc(N)nc3C2=O)c(OC)c1 | 11.1% [100 µM]

Row | Structure (SMILES) | growth
21 | COc1ccc(/C=N/C2=C(C#N)C(c3ccccc3)c3c(ccc4ccccc34)O2)cc1 (stereo not given) | 29.1%
22 | C[C@@H]1CC[C@@H]2[C@@H]1[C@H](OC(=O)/C=C/c1ccccc1)[C@]1(c3ccccc3)C[C@@H](NC(=O)CO)[C@@]2(C)O1 | 94.8%
23 | CC(=O)N1N=C(c2ccc(Nc3nc(Nc4ccc(F)cc4)nc(Nc4ccc(F)cc4)n3)cc2)CC1c1ccccc1 (stereo not given) | 89.1%
24 | O=C1C(c2c[nH]c3ccccc23)=C(c2coc3cc(Br)ccc23)C(=O)N1O | 97.9%
25 | C=C(C)[C@@H]1CC[C@]2(C(=O)O)CC[C@]3(C)[C@H](CC[C@@H]4[C@@]5(C)CCC(N)C(C)(C)[C@@H]5CC[C@]43C)[C@@H]12 (stereo not given in full) | 24.2%
26 | N#CSc1c[nH]c2ccc(/C=C/C(=O)/C=C(/C=C/c3ccc4[nH]cc(SC#N)c4c3)OB(F)F)cc12 | 19.6%
27 | COc1ccc2c(c1)c(C(=O)c1nc(-c3cn(C)c4ccccc34)no1)cn2C | 81%
28 | Cc1ccc(C(=O)Nc2nc3c(s2)CN(Cc2ccccc2)CC3)cn1 | 49.6%
29 | Nn1c(-c2ccc(Cl)cc2)nc2c(-c3ccc(Cl)cc3)nc3ccc(Cl)cc3c2c1=O | 36.9%
30 | Cc1cc2nc(C(Cl)Cl)nc(-c3ccc(Cl)cc3)n2n1 | -27.2% (active)
31 | Nc1nc(CSc2n[nH]c(N)n2)nc(Nc2ccccc2)n1 | 98.4%
32 | FC(F)(F)Sc1ccc(/C=C/c2cc(/C=C/c3ccc(SC(F)(F)F)cc3)n(-c3ccccc3)n2)cc1 | 95.2%
33 | O=C(CCl)n1nnnc1Cc1ccccc1 | 116%
34 | O=C(NNC(=S)Nc1ccccc1)c1ccncc1 | 107%
35 | CN1C(=O)/C(=C/c2ccc(C(=O)Nc3ncc(Cc4ccccc4Cl)s3)cc2)SC1=S | 46.1%
36 | CCNC(=O)Nc1ncccc1OCc1ccc(F)cc1 | 88.1%
37 | CN1CCN(CCCN2c3ccccc3Sc3ccc(Cl)cc32)CC1 | 73.8% and 98.2%
38 | Cc1[nH]c(C(=O)Nc2nc3ccc(NC(=O)CCN)cc3s2)c(Cl)c1Cl | 90.3%
39 | C#CCn1cnc2cnc(Nc3cccc(NC(=O)CCl)c3)nc21 | -2.39% [6.25 µM] (active)

same assay, conditions: 100 µM

Row | Structure (SMILES) | growth [%]
40 | CC(=O)/C=C/c1ccc(OCc2ccc(C(C)(C)C)cc2)cc1 | 32.1

Reference: PubChem BioAssay (NCI)
